PubChem BioAssay AID624330 (Southern Research Specialized Biocontainment Screening …, 2012)
The whole screen tested about 340,000 compounds, of which about 2,100 (0.62%) were called active.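 How the source made its calls: active means first-screen hits whose inhibition reached a set limit at any dose in the follow-up dose series; inconclusive means inhibition above the set first-screen limit but never retested; inactive means the rest.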 A selection follows. Results with a measured potency or affinity are listed apart.

Each molecule was assayed against Rac GTPase-activating protein 1 (Homo sapiens) (UniProt Q9H0H5) (assay: MgcRacGAP GTPase-activating activity inhibitors, confirmation, biochemical, ADP Hunter fluorescence, primary and confirmatory (AID 624330;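 further: fluorescence reports GDP produced by GAP-driven GTP hydrolysis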)). Settings: MgcRacGAP-stimulated Rac1 GTP hydrolysis, at 30 µM, active compounds read high, GST-tagged Rac1 F28L mutant substrate.
Chain of Rac GTPase-activating protein 1 (Homo sapiens) (Q9H0H5 whole entry, looked up): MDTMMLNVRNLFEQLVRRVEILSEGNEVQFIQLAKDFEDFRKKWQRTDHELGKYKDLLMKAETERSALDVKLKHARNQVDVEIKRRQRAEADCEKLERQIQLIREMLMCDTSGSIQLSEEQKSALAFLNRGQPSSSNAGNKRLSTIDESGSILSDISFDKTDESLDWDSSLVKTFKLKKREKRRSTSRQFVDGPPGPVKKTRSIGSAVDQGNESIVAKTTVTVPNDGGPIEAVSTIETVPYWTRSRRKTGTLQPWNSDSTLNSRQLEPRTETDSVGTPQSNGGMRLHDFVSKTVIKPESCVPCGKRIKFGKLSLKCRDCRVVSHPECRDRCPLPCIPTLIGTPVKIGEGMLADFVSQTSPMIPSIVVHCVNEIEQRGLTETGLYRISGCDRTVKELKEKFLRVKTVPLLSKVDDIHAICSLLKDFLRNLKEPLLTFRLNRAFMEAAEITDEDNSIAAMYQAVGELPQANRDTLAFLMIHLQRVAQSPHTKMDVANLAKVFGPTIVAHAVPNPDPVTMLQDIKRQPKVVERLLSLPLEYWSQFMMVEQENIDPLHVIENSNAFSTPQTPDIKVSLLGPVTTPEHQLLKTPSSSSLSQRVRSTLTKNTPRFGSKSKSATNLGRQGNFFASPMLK

Row | SMILES | inhibition
1 | COc1ccc(NC(=O)/C(Cl)=C(/Cl)S(=O)(=O)Cc2ccccc2)cn1 | 25.6% (inactive)
2 | COc1ccc(NC(=O)Cc2ccccc2)cn1 | 3.42% (inactive)
3 | COc1ccc(CS(=O)(=O)/C(Cl)=C(/Cl)C(=O)Nc2ccc(OC)nc2)cc1 | 19.4% (inactive)
4 | COc1ccc(NC(=O)C(Cl)=C(Cl)Cl)cn1 | 6.63% (inactive)
5 | CC(C)(C)c1nnc2cccc(Cl)n12 | 0.67% (inactive)
6 | CCN1C(=O)[C@H]2[C@@H](c3ccc(-c4ccc(C(C)=O)cc4)c(OC)c3)N3CCCC[C@@]3(C(=O)OC)[C@H]2C1=O | 5.29% (inactive)
7 | CCc1cc(=O)oc2cc(OC(C)C(=O)NCc3ccccn3)ccc12 (stereo unspecified) | 7.67% (inactive)
8 | C/C(=N\NC(=O)c1ccc(NS(=O)(=O)c2cccs2)cc1)c1ccc(C(C)(C)C)cc1 | 8.43% (inactive)
9 | COCCNc1nc(CSc2ccccc2)nc2sc(C)c(C)c12 | 8.51% (inactive)
10 | COCCNCc1ccccc1 | -2.56% (inactive)
11 | Cc1cc(C)cc(NC(=S)N2CCC(NC(=O)c3ccc(F)cc3)CC2)c1 | 4.86% (inactive)
12 | CCOc1ccc(NC(=O)C(NC(=O)C2CCC(C)CC2)C(C)C)cc1 (stereo unspecified) | 8.67% (inactive)
13 | COc1ccc(-c2cc(-c3ccc(O)cc3)nc(N)c2C#N)cc1OC | 11.9% (inactive)
14 | COc1cc(-c2cc(-c3ccc(F)cc3)nc(N)c2C#N)ccc1O | 40.9% (inactive)
15 | COc1cc(/C=C(\C#N)c2[nH]nc(N)c2C#N)cc(OC)c1O | 0.59% (inactive)
16 | CCOc1cc(-c2cc(-c3ccccc3)nc(N)c2C#N)ccc1O | 38.4% (inactive)
17 | CCOc1cc(-c2cc(-c3ccc(C)cc3)nc(N)c2C#N)ccc1O | 16.3% (inactive)
18 | CCCc1cc(-c2ccc(O)c(OCC)c2)c(C#N)c(N)n1 | -0.99% (inactive)
19 | CCN(CC(=O)Nc1ccc(C#N)cc1)CC(=O)Nc1ccc2c(c1)OCCO2 | 4.07% (inactive)
20 | CCNC(=O)N1CCC(n2nccc2NC(=O)CCCc2ccccc2)CC1 | 6.88% (inactive)
21 | COc1ccccc1OCCC(=O)Nc1ccc2c(c1)OCO2 | 2.43% (inactive)
22 | C=CC[N+](C)(C)CCN1C(=O)C2C(c3ccccc3)C=CC(c3ccccc3)C2C1=O (stereo unspecified) | -0.41% (inactive)
23 | C=CCC(NCc1ccco1)c1ccc(OC)c(OC)c1 (stereo unspecified) | -6.08% (inactive)
24 | O=C(Oc1ccc2c(c1)OCC2=O)c1ccccc1 | 0.9% (inactive)
25 | O=c1oc(-c2cccc(S(=O)(=O)N3CCOCC3)c2)nc2ccccc12 | 13.7% (inactive)
26 | Cc1cccc(NC(=S)NC(=O)/C=C/c2ccccc2)n1 | -2.63% (inactive)
